PLK1 PBD inh – PLK1 (human) polo-box domain binding inhibition. P53350. Plk1 PBD binding of FITC phosphopeptide, fluorescence polarization. Potency, µM, without a hit: max response, negative = inhibition, hits mostly inhibitors. 2.8% of 360,000 active. AID 720504; further: series mostly up to about 57 µM; nearly all actives have a fitted effect of over 65% in size
Tau fibril ThT – inhibitors of human tau fibril formation, thioflavin T binding; P10636; recombinant tau K18 P301L, heparin-induced fibrillization, ThT fluorescence; Potency, µM (titrated, usually from 57.4 µM), for the others: top-dose activity, negative = inhibition, actives largely listed as inhibitors; 2.1% of 270,000 active; AID 1460; further: nearly all actives have a fitted effect of over 55% in size
Target sequence (P10636 561-689 P618L limits assumed): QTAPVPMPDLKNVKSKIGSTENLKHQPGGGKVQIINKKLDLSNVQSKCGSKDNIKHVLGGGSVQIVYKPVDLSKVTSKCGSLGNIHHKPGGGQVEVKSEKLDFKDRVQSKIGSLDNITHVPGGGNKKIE
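Heparin-induced fibrillization of the P301L-mutant K18 repeat-domain fragment of human tau was followed by ThT binding in quantitative high-throughput format.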
Tau fluor cs – counter-screen for tau fibril formation inhibitors; AID 1463; tau K18 P301L Alexa594 fluorescence, heparin fibrillization; 0.93% of 280,000 active; Potency, µM (highest dose often 57.7 µM), without a hit: at the top dose activity change, negative = decrease; further: nearly all actives have a fitted effect of over 55% in size
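Human K18 P301L tau (15 uM unlabeled plus 0.24 uM Alexa 594-labeled, final) in 100 mM sodium acetate pH 7 was mixed with compound and 20 uM heparin and incubated 6 hr at 37 C.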
Tau FP inhib – inhibitors of human tau fibril formation; K18 P301L tau heparin fibrillization, Alexa594 FP, 6 h; 0.39% of 280,000 active; Potency, µM (doses to about 57.7 µM), inactives show at the highest dose activity, negative = inhibition, hits mostly inhibitors; P10636; further: nearly all actives have a fitted effect of over 55% in size
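Heparin (20 uM) drove fibril formation of recombinant tau K18 P301L, 15 uM unlabeled with 0.24 uM Alexa 594 label, for 6 hr at 37 C in 100 mM sodium acetate pH 7. Fluorescence polarization (555/632 nm) read 1 hr after 30 uM ThT.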
VDR inh – vitamin D3 receptor (human) inhibition; Potency, µM, for the others: max response, negative = inhibition, most hits filed as inhibitors; 0.93% of 400,000 active; P11473; VDR-SRC2-3 peptide fluorescence polarization, 2 h
Target sequence (P11473 whole entry, looked up): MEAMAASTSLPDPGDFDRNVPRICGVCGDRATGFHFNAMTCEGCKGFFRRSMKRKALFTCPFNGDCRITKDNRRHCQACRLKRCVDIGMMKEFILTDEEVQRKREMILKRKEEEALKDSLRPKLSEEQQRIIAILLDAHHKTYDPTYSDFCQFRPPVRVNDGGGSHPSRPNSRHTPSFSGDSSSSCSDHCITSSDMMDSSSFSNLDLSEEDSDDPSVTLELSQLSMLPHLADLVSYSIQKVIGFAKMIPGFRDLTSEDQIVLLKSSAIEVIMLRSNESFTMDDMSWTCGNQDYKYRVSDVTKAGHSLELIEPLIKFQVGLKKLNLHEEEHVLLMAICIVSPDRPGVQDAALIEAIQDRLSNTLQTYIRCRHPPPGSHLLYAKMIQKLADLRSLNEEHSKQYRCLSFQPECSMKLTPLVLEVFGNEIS
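Compounds are added to VDR with labelled SRC2-3 coactivator peptide and held 2 h at room temperature. Inhibition of the VDR–peptide interaction is then read as a change in fluorescence polarization.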
Sfp PPTase inh – blocks B. subtilis Sfp PPTase activity; Biochemical Sfp PPTase activity, qHTS; Potency, µM, inactives show largest response in the series, negative = inhibition, hits mostly inhibitors; 3.5% of 310,000 active; AID 1490;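 further: the enzyme is Sfp with the accession as filed and its product quenches rhodamine fluorescence; 0% = enzyme reaction without inhibitor and -100% = no enzyme wells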
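Step 1, compound plus 15 nM Sfp-PPTase, 15 min, room temperature. Step 2, add rhodamine-CoA (5 uM) and BHQ-2-YbbR (12.5 uM). Step 3, read 525/598 nm fluorescence at 0 and 30 min.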
* marks the source's active call; other numbers are inactive results; u = inconclusive; x = not tested or not shown; [ ] = another dose, or the depositor's remark. Compounds with a hit are over-represented: about 6% of the library has one in this group of screens. The call rests on the fitted dose curve; in most records, active means well fitted curve in the direction sought with a large enough effect; inconclusive means small, poorly fitted or top-dose-only effect, or another doubt; inactive means no such curve, though single readings can be large; an effect the other way counts as inactive or inconclusive. Unless noted, on the % scale 0 is the no-effect control and ±100 the full control effect; potency means the concentration at half of the fitted maximal effect.

SMILES	PLK1 PBD inh	Tau fibril ThT	Tau fluor cs	Tau FP inhib	VDR inh	Sfp PPTase inh
O=[N+]([O-])c1cccnc1N1CCC(c2cc(-c3ccc(Cl)cc3)n[nH]2)CC1	-3.6%	7.94µM*	u	-7.8%	2.3%	u
CCN(CC)C(=O)CN1CCN(c2ncccn2)CC1	1.1%	2.1%	7.5%	2.6%	15.2%	89.1µM*
Cc1cccc(CS(=O)(=O)c2ncc(Cl)c(C(=O)Nc3nc4ccc(F)cc4s3)n2)c1	x	10µM*	-23.0%	-8.8%	-22.8%	x
COC(=O)Cc1ccc(NC(=S)NCCSc2ccc(Cl)cc2)cc1	1.0%	-14.0%	7.94µM*[quencher]	u	10.0%	23.2%
CNC1=CN=C(c2ccccc2)c2cc(Cl)ccc2N1	x	-3.9%	-10.3%	-13.0%	-15.0%	22.3%
Cc1cccc(C)c1-n1nnnc1C(c1ccnc2ccccc12)N1CCN(c2ccccc2F)CC1 (stereo not given)	1.6%	x	x	x	x	x
CC1(C)Cc2c(C#N)c(SCC(=O)c3ccccc3)nc(N3CCOCC3)c2CS1	29.9µM*	-10.5%	-21.3%	4.6%	-12.0%	-7.7%
CNC(=S)N(CCc1c(C)[nH]c2ccc(Cl)cc12)Cc1cc(OC)c(OC)c(OC)c1	3.5%	-3.7%	-5.7%	-4.3%	-0.5%	0.5%
COc1ccc(NC(=S)N2CCN(C(=O)c3ccco3)CC2)c(OC)c1	u	-4.3%	-3.2%	3.6%	-2.3%	39.8µM*
COc1ccccc1N1CCN(C(=O)c2cc(-c3ccc(C)c(F)c3)on2)CC1	x	u	u	2.0%	5.1%	x
CCCn1nnnc1NC(=O)c1cc(Cl)ccc1Cl	26.7µM*	3.4%	9.7%	6.0%	-8.6%	-6.0%
COC(=O)c1cn(-c2ccccc2)nc1-c1ccncc1	-0.1%	-2.1%	0.4%	0.4%	13.2%	17.0%
CC1CCCCC1NCC(=O)Nc1ccccc1-c1ccccc1 (stereo not given)	-17.1%	-14.1%	-6.5%	0.9%	-4.6%	79.4µM*
COc1ccc2oc(=O)c(/C(C)=N/Nc3ccccc3)cc2c1	18.9µM*	17.8µM*	u	-11.4%	-4.9%	9.7%
COc1ccc(-c2nn3c(=O)cc(CN4CCN(C(=O)c5ccc(C(C)(C)C)cc5)CC4)nc3s2)cc1	x	u	-5.1%	-9.4%	7.8%	x
COc1ncc2nc(C)c(=O)n(Cc3ccc(F)cc3)c2n1	x	x	x	x	-1.8%	19.8%
COc1ccc2c(c1)CC(C(=O)Nc1cc(Cl)ccc1C)CO2 (stereo not given)	x	-6.2%	-12.3%	-12.6%	0.3%	x
CC(C)c1ccc(C2(O)C(=O)Nc3cc(Br)ccc32)c(O)c1 (stereo not given)	26.7µM*	x	x	x	u	9.2%
CC1=C(CC/C(C)=N/NC(N)=S)C(C)(C)CCC1	u	u	-10.7%	8.9%	u	44.7µM*
CCOC(=O)c1c(C)c(-c2ccccc2)n(CC(=O)NCCc2ccc(C)cc2)c1C	x	0.3%	-0.3%	3.7%	-13.6%	x
O=C(Cc1ccc(Cl)cc1)c1c(O)cc(O)cc1O	x	u	15.8µM*[quencher]	-12.9%	u	-15.8%
N#Cc1nc(COc2ccccc2)oc1N1CCC(Cc2ccccc2)CC1	-2.6%	-6.3%	-7.8%	3.2%	5.8%	-24.5%
COc1ccc(Nc2ccc3cc(S(=O)(=O)N4CCCC4)ccc3n2)cc1Cl	x	u	2.82µM*[quencher]	6.6%	5.4%	x
CCOC(=O)c1c(S(=O)(=O)Nc2ccc(C)cn2)c(C)n(C)c1C	21.2µM*	x	x	x	u	5.1%
CC[C@H](CO)Oc1cc(NCc2cccc(N)c2)c2ncn(C(C)C)c2c1	1.0%	x	x	x	x	x
SMILES	PLK1 PBD inh	Tau fibril ThT	Tau fluor cs	Tau FP inhib	VDR inh	Sfp PPTase inh
CC1=C(C(=O)OCc2ccccc2)C(c2ccc3c(c2)OCO3)NC(=O)N1CCCC(=O)O (stereo not given)	-14.5%	x	x	x	-19.2%	x
COc1ccc(-c2nc(CC(=O)Nc3cccc(S(=O)(=O)NC4=NCCC4)c3)cs2)cc1	-14.6%	x	x	x	-21.0%	x
CCNC(=S)N(CCc1c(C)[nH]c2ccc(C)cc12)Cc1cccs1	-2.2%	u	14.1µM*[quencher]	u	-20.1%	27.1%
COc1ccc(-c2noc(CSc3nc4ccccc4[nH]3)n2)cc1	x	4.3%	-3.1%	-3.9%	u	x
COc1ccc(NC(=O)c2ccccc2NC(=O)C2CCCCC2C(=O)O)cc1 (stereo not given)	5.8%	x	x	x	10.2%	x
COc1cccc(-n2cn[nH]c2=S)c1	0.2%	-8.7%	-8.7%	-3.4%	-13.6%	21.7%
COc1ccc(Nc2cc(C)c3cc(NC(=O)c4cc(OC)cc(OC)c4)ccc3n2)cc1	x	11.2µM*	12.6µM*[quencher]	u	-0.7%	x
Cc1ccc(-c2nc(Nc3ccc(O)cc3)c3ccccc3n2)cc1	4.7%	x	x	x	-6.3%	9.7%
O=c1[nH]c(=O)n(C(c2ccccc2)(c2ccccc2)c2ccccc2)cc1N(CCO)CCO	-7.8%	x	x	x	-26.7%	x
CCOC(=O)c1c(C)[nH]c(C(=O)COC(=O)/C=C/c2cccc(OC)c2OC)c1C	-5.8%	5.3%	3.5%	-1.5%	11.7%	16.7%
CCN(CC)S(=O)(=O)c1ccc(OC)c(NC(=O)c2ccc([N+](=O)[O-])cc2)c1	u	-7.3%	-27.7%	u	-8.9%	8.3%
O=C(CCSc1ccc(Cl)cc1)N1CCN(c2ccc(O)cc2)CC1	-15.5%	u	u	-5.2%	-7.9%	79.4µM*
COc1ccc(-c2nc(CSc3nncn4c3cc3sccc34)c(C)o2)cc1OC	x	-15.6%	-11.0%	-6.9%	12.6%	x
CCOC(=O)C(C)Sc1nc(N2CCOCC2)c2c(c1C#N)CC(C)(C)OC2 (stereo not given)	-5.9%	x	x	x	6.9%	x
O=C(Nc1nc2ccc(F)cc2s1)c1nc(S(=O)(=O)Cc2ccccc2)ncc1Cl	x	7.08µM*	-29.6%	-13.3%	u	x
